# High-throughput results (PubChem)
# hgDAF-12 ag – agonists of H. glycines DAF-12 nuclear receptor; HEK293 GAL4-hgDAF12 UAS-luciferase reporter, agonist luminescence; normalized to butyrate control; activation, % at 6.8 µM; hit rate 1.8% among 370,000;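 active = activation above a cutoff set at the mean of all screened compounds plus 3 SD, cut at about 10% in these data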;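 note: 0% = DMSO wells and 100% = sodium butyrate wells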
# DAX1 inh-1 – DAX1 (NR0B1) inhibition, primary screen. hit rate 1.1% among 370,000. HEK293T StAR-luciferase reporter, SF-1/DAX-1 repression relief. inhibition, % at 6.8 µM. AID 652010;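 active = inhibition above the mean over all tested compounds plus 3 SD, cut at about 3.6% in these data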;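 note: 0% = DAX-1 cells with DMSO and 100% = cells lacking DAX-1 with DMSO; higher inhibition means more luminescence from relief of DAX-1 repression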
# ssDAF12 agonist – activates DAF-12 receptor from parasite S. stercoralis. activation, % at 6.8 µM. AID 652126. HEK293 ssDAF-12/GRIP1 lit1-tk-luc reporter, luminescence; % of 3 µM dafachronic acid response. hit rate 1% among 370,000;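 active = activation above the mean over all tested compounds plus 3 SD, cut at about 0.9% in these data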;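 note: 0% = DMSO-only wells and 100% = 3 µM delta7-dafachronic acid wells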
# AHR act – activates the human aryl hydrocarbon receptor. hit rate 2.5% among 320,000. P35869. activation, % at 5 µM. AHR-responsive luciferase reporter cells, luminescence; in the data active = activation above about 47%;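 note: 0% = vehicle wells and 100% = reference agonist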
# hcDAF-12 act – H. contortus DAF-12 activation, primary screen | HEK293 hcDAF-12 lit1-tk-luc reporter, luminescence; 0% DMSO, 100% Δ7-dafachronic acid | activation, % at 6.8 µM | hit rate 1.4% among 370,000 | AID 652067;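 active = activation above the mean of all tested compounds plus 3 SD, cut at about 5.5% in these data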;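 note: 100% = response to 3 µM Δ7-dafachronic acid high control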
# DAX1 inh-2 – NR0B1 (DAX1) inhibition; P51843; HEK293 Gal4-DAX1 luciferase reporter, luminescence; inhibition, % at 6.75 µM; hit rate 0.99% among 340,000;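 active = inhibition above the mean over all tested compounds plus 3 SD, cut at about 4.2% in these data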;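 note: 0% = DAX1-transfected cells with DMSO and 100% = empty-vector control cells with DMSO; inhibition shows as a rise in luminescence from relieved DAX1 repression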
# hgDAF12 ag – hgDAF-12 agonism, confirmation assay; shares compounds with hgDAF-12 ag; hit rate 80% among 3,300; HEK293 GAL4-hgDAF12 luciferase reporter, agonist mode; percent of butyrate response; activation, % at 6.8 µM;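 active = mean activation over triplicate wells above the hit cutoff derived from the earlier primary screen, cut at about 11% in these data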;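 note: 0% = DMSO low control and 100% = 2 mM sodium butyrate high control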
# LXRb DAF12 ctr – LXR-beta agonism as DAF-12 counter-screen; AID 743051; HEK293 Gal4-LXR luciferase reporter, 24 h; activation, % at 6.8 µM; shares compounds with hgDAF-12 ag; 3,300 tested, under 10 active;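 active = mean activation of the triplicate above a set limit carried over from the primary screen, none filed active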
# Target sequence (P55055 whole entry, looked up, the tested form may be a part): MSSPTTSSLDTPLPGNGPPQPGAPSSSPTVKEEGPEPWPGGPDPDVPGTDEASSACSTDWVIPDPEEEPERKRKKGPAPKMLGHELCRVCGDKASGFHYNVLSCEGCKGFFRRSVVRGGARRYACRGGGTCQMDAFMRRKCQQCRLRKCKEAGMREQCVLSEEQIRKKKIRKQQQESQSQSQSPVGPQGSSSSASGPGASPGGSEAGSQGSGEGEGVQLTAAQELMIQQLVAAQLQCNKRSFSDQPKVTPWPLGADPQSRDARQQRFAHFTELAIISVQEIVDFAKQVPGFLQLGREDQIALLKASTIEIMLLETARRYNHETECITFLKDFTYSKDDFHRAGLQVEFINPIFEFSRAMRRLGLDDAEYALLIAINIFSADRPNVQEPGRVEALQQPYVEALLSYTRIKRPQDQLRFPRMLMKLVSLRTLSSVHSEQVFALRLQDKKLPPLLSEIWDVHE
# Active calls of the source: *; x = no result given. Rows were chosen to be rich in hits. Some 5.7% of all compounds tested hit in one or more screens of this group.
SMILES,hgDAF-12 ag,DAX1 inh-1,ssDAF12 agonist,AHR act,hcDAF-12 act,DAX1 inh-2,hgDAF12 ag,LXRb DAF12 ctr
O=C(O)CSc1nc2ccccc2[nH]1,0.4,0.6,-0.5,8.9,-0.5,-1.4,x,x
CC(/C=N/NC(=O)c1nn(C)c(C)c1Br)=C\c1ccccc1,13.8*,2.2,-0.2,-5.0,3.2,2.2,9.2,0.3
COc1ccc2nc(N(CCN(C)C)C(=O)c3ccc4ncsc4c3)sc2c1,13.6*,3.9*,0.0,x,6.0*,-0.3,18.8*,0.6
CCOc1ccc(OCc2cccc(C(=O)N3CCCCCC3)c2)cc1,15.8*,3.8*,0.0,-2.0,4.6,-5.6,16.4*,0.7
CN1C(=O)C(O)(CC(=O)/C=C/c2ccco2)c2cc(Br)ccc21 (configuration not stated),3.7,0.6,-0.5,20.2,2.9,-1.1,x,x
Cc1ccc2[nH]c(-c3ccccc3)c(CN(C)C)c(=O)c2c1,-0.6,1.3,-1.0,11.5,2.2,1.6,x,x
O=C(Nc1ccc2ccccc2c1)C(c1ccccc1F)n1c(=O)c(-c2cc3ccccc3[nH]2)nc2ccccc21 (configuration not stated),6.0,0.1,0.6,x,5.4,x,x,x
CCCC(C)C(=O)Nc1ccc(S(N)(=O)=O)cc1 (configuration not stated),-1.2,0.1,-1.1,1.1,-1.0,-0.6,x,x
O=C(NS(=O)(=O)c1ccccc1[N+](=O)[O-])[C@H]1O[C@@H](n2ccc(=O)[nH]c2=O)[C@H](O)[C@@H]1O,14.8*,0.2,-0.7,x,-1.3,x,3.8,0.1
CCOC(=O)c1sc(NC(=O)Nc2ccccc2)cc1C,16.9*,3.2,0.5,-5.9,5.5,0.5,22.8*,1.2
O=c1c2ccccc2nc2n1C(CSCc1ccc(Cl)cc1Cl)CS2 (configuration not stated),-0.6,-0.2,-1.6,-0.5,-1.5,-0.8,x,x
CCC1CCCCN1CCCNC(=O)c1ccc2nc(N3CCC(C)CC3)sc2c1 (configuration not stated),8.0,1.9,0.1,-7.9,3.9,-0.7,x,x
Cc1nc(C(C)NC(=O)CCc2nnc(CCCc3ccccc3)o2)c(C)s1 (configuration not stated),13.2*,1.2,0.5,14.9,1.9,-0.3,9.9,0.2
O=C(COC(=O)c1ccccc1C(=O)c1ccccc1)NCc1ccc(F)cc1,15.8*,0.8,-1.4,2.2,-0.7,0.5,2.5,0.0
COn1c(-c2ccc(Cl)cc2)nc2ncccc21,13.5*,0.3,-0.2,31.5,3.0,0.9,10.7*,0.3
CCOC(=O)C1C(c2cccnc2)NC(=O)NC1(O)C(F)(F)F (configuration not stated),0.4,-0.4,-0.5,-0.1,0.3,2.2,x,x
O=NN(CCc1ccncc1)c1ccc(OCc2ccccc2)cc1,-6.8,-5.6,-3.0,26.0,-3.5,-3.0,x,x
CCCC(=O)Nc1nc2ccc(OCC)cc2s1,16.6*,3.4,-0.3,19.9,0.7,-0.1,14.8*,0.5
CCCNCc1nnc(-c2ccccc2Cl)o1,3.0,0.1,-1.4,-2.2,-1.4,1.4,x,x
O=C1c2cccn2CC2Cc3ccccc3N12 (configuration not stated),14.6*,x,-0.1,x,6.5*,x,16.9*,0.6
CC(=O)NCCC(=O)Nc1nc2ccc(Oc3ccccc3)cc2s1,21.0*,2.4,0.6,11.4,5.0,1.9,14.9*,0.7
CCOC(=O)Nc1ccc2nc(-c3cscn3)[nH]c2c1,15.6*,-1.1,0.3,x,2.6,0.0,14.5*,0.4
CN1c2ccsc2/C(=N/NC(=O)c2c(F)cccc2F)CS1(=O)=O,-0.5,-0.4,-0.6,3.5,-0.5,-1.5,x,x
Cc1ccc2oc(-c3ccco3)cc(=O)c2c1,13.7*,3.5,0.1,-4.3,2.1,0.5,16.5*,0.6
